How the values were obtained:
Assay in all cases: log2 ratio of Biotin-Ahx-Ub-VS probe labelling (fragment/DMSO); higher = less target engagement (more negative = stronger competition), active = hit call of the paper (q ≤ 0.05, log2 ratio ≤ -1)
Conditions in all cases: compound concentration: 200 uM; treatment time: 3 h
USP19 = molecular target: T1, USP19 (UniProt O94966)
T1 sequence (whole entry): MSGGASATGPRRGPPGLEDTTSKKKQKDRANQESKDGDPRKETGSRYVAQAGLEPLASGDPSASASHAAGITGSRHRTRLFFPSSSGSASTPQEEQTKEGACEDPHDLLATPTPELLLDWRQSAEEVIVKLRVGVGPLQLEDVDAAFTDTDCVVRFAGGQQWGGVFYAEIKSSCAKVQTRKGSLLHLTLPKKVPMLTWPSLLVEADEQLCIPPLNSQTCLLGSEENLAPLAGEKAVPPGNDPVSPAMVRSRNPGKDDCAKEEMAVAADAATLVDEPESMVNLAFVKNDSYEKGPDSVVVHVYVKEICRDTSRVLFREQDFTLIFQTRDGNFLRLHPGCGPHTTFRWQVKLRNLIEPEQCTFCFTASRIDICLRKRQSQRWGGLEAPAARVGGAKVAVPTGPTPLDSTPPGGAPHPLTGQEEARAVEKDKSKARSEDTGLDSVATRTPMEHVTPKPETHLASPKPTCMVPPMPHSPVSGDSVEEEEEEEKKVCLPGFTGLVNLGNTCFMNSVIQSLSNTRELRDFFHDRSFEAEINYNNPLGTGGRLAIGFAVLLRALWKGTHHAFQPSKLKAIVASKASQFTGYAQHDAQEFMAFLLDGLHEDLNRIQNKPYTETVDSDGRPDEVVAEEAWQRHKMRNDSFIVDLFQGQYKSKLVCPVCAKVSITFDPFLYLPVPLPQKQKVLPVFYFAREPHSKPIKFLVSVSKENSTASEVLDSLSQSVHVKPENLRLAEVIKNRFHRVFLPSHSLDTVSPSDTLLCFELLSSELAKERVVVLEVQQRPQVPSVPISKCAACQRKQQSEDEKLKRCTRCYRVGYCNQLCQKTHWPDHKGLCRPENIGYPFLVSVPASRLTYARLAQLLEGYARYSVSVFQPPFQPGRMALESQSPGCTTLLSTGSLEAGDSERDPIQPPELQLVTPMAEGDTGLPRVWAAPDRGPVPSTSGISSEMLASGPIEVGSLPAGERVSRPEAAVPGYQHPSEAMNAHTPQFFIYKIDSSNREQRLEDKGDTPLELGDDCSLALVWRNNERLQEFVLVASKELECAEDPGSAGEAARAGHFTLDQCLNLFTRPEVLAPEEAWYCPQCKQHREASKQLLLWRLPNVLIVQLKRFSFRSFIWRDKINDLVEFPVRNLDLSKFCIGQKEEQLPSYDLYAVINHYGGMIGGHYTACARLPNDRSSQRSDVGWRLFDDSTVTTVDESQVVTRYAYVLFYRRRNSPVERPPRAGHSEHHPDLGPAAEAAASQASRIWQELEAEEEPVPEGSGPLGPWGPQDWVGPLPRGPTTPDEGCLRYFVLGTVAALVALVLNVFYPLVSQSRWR
Method in brief: (§1)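 HEK293T lysate (495 µg per sample, in Tris/CHAPS/IGEPAL buffer with protease inhibitors) was treated in triplicate with fragment at 200 µM or with DMSO for 3 h. It was then treated with Biotin-Ahx-Ub-VS (0.5 µM final) for 1 h. Labelled DUBs were NeutrAvidin-enriched, digested with LysC and trypsin, and run by diaPASEF LC-MS/MS. Spectronaut label-free quantities were global-median-normalised. Values are average log2 ratios fragment/DMSO by unpaired t-test, using proteins with ≥2 unique peptides.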

USP24 = USP24 (UniProt Q9UPU5)
Method in brief: as §1

USP25 = molecular target: T2, USP25 (UniProt Q9UHP3)
T2 sequence (whole entry): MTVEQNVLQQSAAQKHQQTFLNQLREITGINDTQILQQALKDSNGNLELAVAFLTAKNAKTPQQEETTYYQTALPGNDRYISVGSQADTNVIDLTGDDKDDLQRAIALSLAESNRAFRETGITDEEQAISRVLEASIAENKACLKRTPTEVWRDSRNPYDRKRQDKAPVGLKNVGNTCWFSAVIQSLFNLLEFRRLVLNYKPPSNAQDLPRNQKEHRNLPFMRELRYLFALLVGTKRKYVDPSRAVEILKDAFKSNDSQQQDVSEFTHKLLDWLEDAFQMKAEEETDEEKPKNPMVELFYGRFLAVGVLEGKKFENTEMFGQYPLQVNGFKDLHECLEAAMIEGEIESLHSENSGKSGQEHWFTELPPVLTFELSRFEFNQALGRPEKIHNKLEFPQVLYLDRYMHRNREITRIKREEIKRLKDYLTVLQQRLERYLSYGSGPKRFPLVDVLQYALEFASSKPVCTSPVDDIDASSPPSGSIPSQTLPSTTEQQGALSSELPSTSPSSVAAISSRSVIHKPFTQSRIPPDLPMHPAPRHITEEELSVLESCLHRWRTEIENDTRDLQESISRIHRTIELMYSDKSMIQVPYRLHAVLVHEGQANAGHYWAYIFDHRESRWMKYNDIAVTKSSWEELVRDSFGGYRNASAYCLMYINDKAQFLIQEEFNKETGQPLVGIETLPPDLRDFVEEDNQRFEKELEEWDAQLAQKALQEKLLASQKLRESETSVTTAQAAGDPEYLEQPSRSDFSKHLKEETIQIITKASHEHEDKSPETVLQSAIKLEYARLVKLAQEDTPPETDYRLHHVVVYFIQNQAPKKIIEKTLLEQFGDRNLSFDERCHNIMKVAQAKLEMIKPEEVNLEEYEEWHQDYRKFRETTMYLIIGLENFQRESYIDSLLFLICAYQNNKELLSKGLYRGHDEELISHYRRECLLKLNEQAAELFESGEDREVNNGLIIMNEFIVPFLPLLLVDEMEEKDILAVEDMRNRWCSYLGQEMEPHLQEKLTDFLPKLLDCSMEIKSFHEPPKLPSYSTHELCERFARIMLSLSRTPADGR
Method in brief: as §1

USP28 = molecular target: T3, USP28 (UniProt Q96RU2)
T3 sequence (whole entry): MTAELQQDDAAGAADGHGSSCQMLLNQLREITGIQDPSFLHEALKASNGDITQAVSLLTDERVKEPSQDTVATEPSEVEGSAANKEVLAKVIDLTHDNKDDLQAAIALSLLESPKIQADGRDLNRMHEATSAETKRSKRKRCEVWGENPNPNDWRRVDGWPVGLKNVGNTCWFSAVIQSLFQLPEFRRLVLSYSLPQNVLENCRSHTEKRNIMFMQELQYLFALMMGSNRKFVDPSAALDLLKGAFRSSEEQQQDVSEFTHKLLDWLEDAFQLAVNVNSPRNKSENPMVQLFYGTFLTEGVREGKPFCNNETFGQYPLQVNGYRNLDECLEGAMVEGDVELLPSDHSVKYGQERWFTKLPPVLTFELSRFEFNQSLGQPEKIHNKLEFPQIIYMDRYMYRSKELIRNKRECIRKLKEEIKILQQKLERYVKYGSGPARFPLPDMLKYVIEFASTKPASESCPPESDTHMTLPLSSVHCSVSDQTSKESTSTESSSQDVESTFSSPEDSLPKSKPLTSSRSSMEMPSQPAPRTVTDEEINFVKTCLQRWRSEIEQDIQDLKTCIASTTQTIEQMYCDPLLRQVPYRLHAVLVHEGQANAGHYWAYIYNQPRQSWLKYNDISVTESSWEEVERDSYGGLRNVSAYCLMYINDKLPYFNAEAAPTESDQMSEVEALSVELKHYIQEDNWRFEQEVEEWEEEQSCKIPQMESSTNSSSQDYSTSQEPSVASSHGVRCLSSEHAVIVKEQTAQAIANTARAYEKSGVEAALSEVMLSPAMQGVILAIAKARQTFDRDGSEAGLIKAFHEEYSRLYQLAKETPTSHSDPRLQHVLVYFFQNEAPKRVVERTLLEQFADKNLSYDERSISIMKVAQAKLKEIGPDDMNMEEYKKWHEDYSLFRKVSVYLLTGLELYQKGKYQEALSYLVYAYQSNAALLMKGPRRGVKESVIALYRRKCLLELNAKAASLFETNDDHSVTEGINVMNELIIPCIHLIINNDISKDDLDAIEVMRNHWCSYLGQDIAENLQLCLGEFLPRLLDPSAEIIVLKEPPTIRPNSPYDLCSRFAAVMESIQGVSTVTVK
Method in brief: as §1

Measured: log2 ratio of Biotin-Ahx-Ub-VS probe labelling

Sequence of USP24 (Q9UPU5 whole entry): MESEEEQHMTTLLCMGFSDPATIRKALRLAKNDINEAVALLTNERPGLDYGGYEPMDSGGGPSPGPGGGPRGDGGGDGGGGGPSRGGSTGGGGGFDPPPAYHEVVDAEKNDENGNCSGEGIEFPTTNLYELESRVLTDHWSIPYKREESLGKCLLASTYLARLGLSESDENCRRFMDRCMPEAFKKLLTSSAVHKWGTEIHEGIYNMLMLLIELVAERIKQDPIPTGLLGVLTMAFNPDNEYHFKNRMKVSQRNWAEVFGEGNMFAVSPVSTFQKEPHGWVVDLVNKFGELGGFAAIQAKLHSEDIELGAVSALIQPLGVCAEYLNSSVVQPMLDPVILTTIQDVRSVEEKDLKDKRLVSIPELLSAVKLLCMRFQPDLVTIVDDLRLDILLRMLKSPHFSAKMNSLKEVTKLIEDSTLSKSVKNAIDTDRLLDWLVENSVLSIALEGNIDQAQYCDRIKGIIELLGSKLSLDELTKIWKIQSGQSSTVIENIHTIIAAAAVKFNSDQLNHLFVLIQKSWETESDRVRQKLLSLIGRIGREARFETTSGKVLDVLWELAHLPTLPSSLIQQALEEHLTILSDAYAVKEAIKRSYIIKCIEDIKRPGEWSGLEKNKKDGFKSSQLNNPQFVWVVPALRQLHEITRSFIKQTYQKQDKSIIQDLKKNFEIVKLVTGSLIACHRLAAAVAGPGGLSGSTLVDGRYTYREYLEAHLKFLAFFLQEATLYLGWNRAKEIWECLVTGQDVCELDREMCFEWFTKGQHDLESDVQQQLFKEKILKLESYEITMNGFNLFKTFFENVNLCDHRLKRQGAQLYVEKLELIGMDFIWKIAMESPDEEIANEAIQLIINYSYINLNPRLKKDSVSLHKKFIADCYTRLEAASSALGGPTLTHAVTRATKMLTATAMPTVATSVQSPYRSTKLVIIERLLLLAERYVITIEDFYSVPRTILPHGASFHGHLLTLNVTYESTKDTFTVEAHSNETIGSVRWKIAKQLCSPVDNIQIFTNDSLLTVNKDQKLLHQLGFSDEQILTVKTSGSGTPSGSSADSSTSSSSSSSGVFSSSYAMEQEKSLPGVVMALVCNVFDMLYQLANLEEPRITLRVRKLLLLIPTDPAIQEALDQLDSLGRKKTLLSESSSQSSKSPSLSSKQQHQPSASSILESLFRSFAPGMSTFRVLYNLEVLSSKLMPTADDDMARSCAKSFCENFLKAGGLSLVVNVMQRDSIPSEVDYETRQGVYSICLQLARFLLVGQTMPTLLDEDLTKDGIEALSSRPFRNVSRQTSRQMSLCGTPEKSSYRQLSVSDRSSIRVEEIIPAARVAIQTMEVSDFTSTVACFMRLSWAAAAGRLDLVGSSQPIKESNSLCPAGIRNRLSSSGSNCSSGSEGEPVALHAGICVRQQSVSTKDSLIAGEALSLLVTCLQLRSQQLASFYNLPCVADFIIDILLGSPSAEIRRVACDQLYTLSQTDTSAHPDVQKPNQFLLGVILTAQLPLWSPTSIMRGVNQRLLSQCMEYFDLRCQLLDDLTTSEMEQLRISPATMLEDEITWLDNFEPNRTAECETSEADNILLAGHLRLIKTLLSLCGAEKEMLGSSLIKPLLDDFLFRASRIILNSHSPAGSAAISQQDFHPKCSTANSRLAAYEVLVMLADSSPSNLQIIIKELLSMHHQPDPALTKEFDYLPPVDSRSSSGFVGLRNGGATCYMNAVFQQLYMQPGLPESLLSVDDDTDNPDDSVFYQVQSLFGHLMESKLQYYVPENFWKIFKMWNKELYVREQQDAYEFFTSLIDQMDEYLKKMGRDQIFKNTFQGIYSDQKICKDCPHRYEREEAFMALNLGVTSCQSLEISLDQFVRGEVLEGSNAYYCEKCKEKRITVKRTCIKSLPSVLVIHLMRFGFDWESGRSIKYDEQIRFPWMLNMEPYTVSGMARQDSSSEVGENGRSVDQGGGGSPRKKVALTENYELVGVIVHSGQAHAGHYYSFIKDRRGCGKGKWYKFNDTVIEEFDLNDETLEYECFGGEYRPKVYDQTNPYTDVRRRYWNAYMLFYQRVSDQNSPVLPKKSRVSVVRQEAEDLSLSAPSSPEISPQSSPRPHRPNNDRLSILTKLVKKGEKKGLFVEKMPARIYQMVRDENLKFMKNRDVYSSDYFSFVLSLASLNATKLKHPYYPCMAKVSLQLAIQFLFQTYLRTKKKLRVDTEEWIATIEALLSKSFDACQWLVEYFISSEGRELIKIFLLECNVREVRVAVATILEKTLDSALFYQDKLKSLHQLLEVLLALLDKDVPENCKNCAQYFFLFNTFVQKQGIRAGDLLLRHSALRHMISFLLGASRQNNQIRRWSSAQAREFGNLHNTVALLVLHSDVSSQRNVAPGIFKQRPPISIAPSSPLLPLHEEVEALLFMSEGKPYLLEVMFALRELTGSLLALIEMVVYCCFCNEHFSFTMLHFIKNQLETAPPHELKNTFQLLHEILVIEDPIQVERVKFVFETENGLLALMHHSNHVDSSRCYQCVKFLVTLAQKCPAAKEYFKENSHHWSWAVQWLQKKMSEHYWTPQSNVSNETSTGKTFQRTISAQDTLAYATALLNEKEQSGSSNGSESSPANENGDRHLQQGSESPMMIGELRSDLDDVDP

O=C(CCl)N1CCOC2(CCC2)C1
inactive: USP19 0.0251 | USP24 -0.0132 | USP25 -0.216 | USP28 -0.0963

— the supplement of paper PMC11732987, “Enantioselective OTUD7B fragment discovery through chemoproteomics screening and high-throughput optimisation” (Communications Chemistry, 2025)
